{"source": "PubChem BioAssay (NCATS)", "key": {"[1]": {"target": "Cytochrome P450 2C9 (Homo sapiens) (UniProt P11712)", "sequence (P11712 whole entry, looked up)": "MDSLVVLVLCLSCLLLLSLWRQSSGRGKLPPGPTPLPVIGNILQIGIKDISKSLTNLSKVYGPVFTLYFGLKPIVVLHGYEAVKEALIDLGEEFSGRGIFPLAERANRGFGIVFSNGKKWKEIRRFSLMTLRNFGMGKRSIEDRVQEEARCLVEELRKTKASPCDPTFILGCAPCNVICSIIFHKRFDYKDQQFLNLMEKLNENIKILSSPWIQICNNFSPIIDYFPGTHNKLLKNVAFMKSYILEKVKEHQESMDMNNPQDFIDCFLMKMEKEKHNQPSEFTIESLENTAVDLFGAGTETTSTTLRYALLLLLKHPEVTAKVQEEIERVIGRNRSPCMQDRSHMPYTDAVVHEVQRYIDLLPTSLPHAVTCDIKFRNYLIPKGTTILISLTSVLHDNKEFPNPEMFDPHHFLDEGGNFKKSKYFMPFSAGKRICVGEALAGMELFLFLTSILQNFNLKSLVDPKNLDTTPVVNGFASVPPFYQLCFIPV", "test": "Cytochrome P450 family 2 subfamily C member 9 (CYP2C9) small molecule antagonists: luciferase biochemical (cell-free) qHTS assay (AID 1645842; active = well fitted curve in the direction sought with a large enough effect in the repeat runs; an effect the other way counts as inactive or inconclusive; also: nearly all actives have a fitted effect of over 55% in size)", "method_in_brief": "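P450-Glo CYP2C9 system: proluciferin substrate with enzyme in mix containing 0.4% BSA, 10 min at room temperature, then NADPH regeneration solution added and incubated 1 h at 37C. Detection reagent stopped reaction; luminescence read after 20 min as RLU.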"}, "[2]": {"test": "Primary qHTS for inhibitors of nuclear receptor binding SET domain protein 2 (NSD2) in an isogenic RCH-ACV NSD2 p.E1099K mutant (9B) (AID 1645876); also: nearly all actives have a fitted effect of over 70% in size"}, "[3]": {"test": "Primary qHTS for inhibitors of nuclear receptor binding SET domain protein 2 (NSD2) in an RCH-ACV wild type WT cells (2C) (AID 1645877); also: nearly all actives have a fitted effect of over 70% in size"}}, "note": "Values joined by “and” are separate entries in the source; they are usually repeats but may differ in a detail not shown here. Equal values may be shown once. Inconclusive results are not listed. Active and inactive are the calls of the source. Unless noted, calls follow the shape of the dose curve; as a rule, active = well fitted curve in the direction sought with a large enough effect; inconclusive = small, poorly fitted or top-dose-only effect, or another doubt; inactive = no such curve, though single readings can be large; an effect the other way counts as inactive or inconclusive. Potency is read from the fitted curve at half-maximal effect."}
{"smiles": "Cc1ccccc1CN1CCn2c1nc1c(c2=O)CN(Cc2ccccc2)CC1", "values": [{"measurement": "Potency", "setting": "[1]", "result": "8.49 µM (active)"}, {"measurement": "Potency", "setting": "[2]", "result": "inactive"}, {"measurement": "Potency", "setting": "[3]", "result": "inactive"}]}
{"smiles": "COC1CCN(c2cccc(-c3cc(NC(C)=O)nc(-n4nc(C)cc4C)n3)n2)CC1", "values": [{"measurement": "Potency", "setting": "[1]", "result": "10.7 µM (active)"}, {"measurement": "Potency", "setting": "[2]", "result": "20.5 µM (active)"}, {"measurement": "Potency", "setting": "[3]", "result": "16.3 µM (active)"}]}
{"smiles": "COC(=O)N1CCC(n2ncc3c(N4CCOCC4)nc(-c4ccc(NC(=O)NC5CC5)cc4)nc32)CC1", "values": [{"measurement": "Potency", "setting": "[1]", "result": "3.38 µM (active)"}, {"measurement": "Potency", "setting": "[2]", "result": "0.0817 µM (active)"}, {"measurement": "Potency", "setting": "[3]", "result": "0.115 µM (active)"}]}
{"smiles": "COC(=O)c1ccc2c(c1)[nH]c1ncnc(NCCCN3CCCCC3)c12", "values": [{"measurement": "Potency", "setting": "[1]", "result": "inactive"}, {"measurement": "Potency", "setting": "[2]", "result": "16.3 µM (active)"}, {"measurement": "Potency", "setting": "[3]", "result": "16.3 µM (active)"}]}
{"smiles": "O=C(NS(=O)(=O)c1ccc(Br)s1)c1ccc(Cl)cc1Cl", "values": [{"measurement": "Potency", "setting": "[1]", "result": "2.68 µM (active)"}, {"measurement": "Potency", "setting": "[2]", "result": "10.3 µM (active)"}, {"measurement": "Potency", "setting": "[3]", "result": "9.16 µM (active)"}]}
{"smiles": "CCOC(=O)N1CCC(N2CCC[C@@H](NC(=O)c3ccccc3C)C2)CC1", "values": [{"measurement": "Potency", "setting": "[1]", "result": "inactive"}, {"measurement": "Potency", "setting": "[2]", "result": "inactive"}, {"measurement": "Potency", "setting": "[3]", "result": "inactive"}]}
{"smiles": "FC(F)(F)c1ccccc1-c1cc(C(F)(F)F)c2nc(C3=NOC4(CCCCC4)C3)[nH]c2c1", "values": [{"measurement": "Potency", "setting": "[1]", "result": "inactive"}, {"measurement": "Potency", "setting": "[2]", "result": "18.3 µM (active)"}, {"measurement": "Potency", "setting": "[3]", "result": "14.5 µM (active)"}]}
{"smiles": "O=C(NCC1(N2CCN(c3ccccc3)CC2)CCOCC1)c1cccnc1Sc1ccccc1", "values": [{"measurement": "Potency", "setting": "[1]", "result": "3.79 µM (active)"}, {"measurement": "Potency", "setting": "[2]", "result": "inactive"}, {"measurement": "Potency", "setting": "[3]", "result": "inactive"}]}
{"smiles": "O=C(NCCCN1CCOCC1)c1cnn2c(-c3ccccc3)cc(-c3ccccc3)nc12", "values": [{"measurement": "Potency", "setting": "[1]", "result": "3.79 µM (active)"}, {"measurement": "Potency", "setting": "[2]", "result": "inactive"}, {"measurement": "Potency", "setting": "[3]", "result": "inactive"}]}
{"smiles": "O=C(COc1ccc2ccccc2c1Br)Nc1cccnc1", "values": [{"measurement": "Potency", "setting": "[1]", "result": "8.49 µM (active)"}, {"measurement": "Potency", "setting": "[2]", "result": "inactive"}, {"measurement": "Potency", "setting": "[3]", "result": "inactive"}]}
{"smiles": "CCn1c(=O)c(-c2ccc(Cl)cc2Cl)cc2cnc(Nc3ccc(N4CCNCC4)c(F)c3)nc21", "values": [{"measurement": "Potency", "setting": "[1]", "result": "inactive"}, {"measurement": "Potency", "setting": "[2]", "result": "290 nM (active) and 662 nM (active)"}, {"measurement": "Potency", "setting": "[3]", "result": "728 nM (active) and 742 nM (active)"}]}
